Measured values published in PubChem BioAssay (NCATS).
Inconclusive results are not listed. Where a call stands in place of a potency, no number is given. Calls of active or inactive are those of the source. Calls come from the whole dose curve.

Columns and labels:
[1] = Primary qHTS for Huh7 cytotoxicity: counterscreen for inhibitors of MERS-S pseudotyped particle cell entry (AID 1479147)
[2] = Primary qHTS for Vero E6 cytotoxicity: counterscreen for inhibitors of SARS-S pseudo-typed particle cell entry (AID 1479150)
[3] = Primary qHTS for inhibitors of MERS-S pseudo-typed particle cell entry (AID 1479149); note: nearly all actives have a fitted effect of over 60% in size; note: potency is the fitted concentration of half-maximal effect

| SMILES | Potency [1] | Potency [2] | Potency [3] |
| --- | --- | --- | --- |
| COc1cc(C)c(Cc2cnc(N)nc2N)cc1OC | inactive | inactive | – |
| CC(=O)N1CCN(c2ccc(OC[C@H]3CO[C@](Cn4ccnc4)(c4ccc(Cl)cc4Cl)O3)cc2)CC1 | – | – | 7.94 µM (active) |
| CC(=O)[C@H]1CC[C@H]2[C@@H]3C=CC4=CC(=O)CC[C@@]4(C)[C@@H]3CC[C@]12C | inactive | inactive | – |
| CC(=O)O[C@]1(C(C)=O)CC[C@H]2[C@@H]3C[C@H](C)C4=CC(=O)CC[C@]4(C)[C@H]3CC[C@@]21C | inactive | inactive | – |
| COc1cc(C)nc(-n2nc(C)cc2OC)n1 | inactive | inactive | – |
| Oc1ccc(Cl)c2cccnc12 | – | inactive | inactive |
